# Results taken from PMC7862700, “An all-to-all approach to the identification of sequence-specific readers for epigenetic DNA modifications on cytosine”.
# Experiments:
# Test in all cases: DAPPL (digital affinity profiling via proximity ligation, sequencing); 10 mM Tris-HCl pH 7.5, 50 mM NaCl, 1 mM DTT, 4% glycerol, room temperature, 30 min; GST-TFs on glutathione beads, 16-mer random dsDNA library, 0.1% formaldehyde crosslink after washing; high values mean tight binding
# Settings in all cases: protein: recombinant; tags: N-terminal GST; dsDNA, one strand shown
# ETV1 = ETV1 (Homo sapiens, UniProt P50549 1-477)
# Sequence of ETV1 (P50549 whole entry, the tested form may be a part): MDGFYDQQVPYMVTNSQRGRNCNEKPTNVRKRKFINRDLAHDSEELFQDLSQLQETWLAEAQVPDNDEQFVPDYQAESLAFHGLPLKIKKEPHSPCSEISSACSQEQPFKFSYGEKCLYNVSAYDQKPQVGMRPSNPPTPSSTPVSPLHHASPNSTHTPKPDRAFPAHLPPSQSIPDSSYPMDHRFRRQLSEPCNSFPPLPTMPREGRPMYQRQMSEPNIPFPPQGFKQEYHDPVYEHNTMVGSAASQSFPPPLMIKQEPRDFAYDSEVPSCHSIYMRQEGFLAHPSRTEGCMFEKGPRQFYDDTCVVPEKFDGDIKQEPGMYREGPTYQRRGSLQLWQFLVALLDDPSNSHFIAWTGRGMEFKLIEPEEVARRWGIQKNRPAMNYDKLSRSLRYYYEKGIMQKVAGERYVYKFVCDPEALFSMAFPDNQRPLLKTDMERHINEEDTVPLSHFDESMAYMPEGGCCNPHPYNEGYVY
# In short: (§1)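 Yeast served to express human transcription factors as GST fusions, which were then captured on glutathione beads and labelled with DNA barcodes. Pooled with a tag-only sample, they were incubated with 200 nmole of a 16-mer random double-stranded DNA library for 30 min at room temperature in Tris/NaCl/DTT/glycerol buffer, washed, crosslinked with 0.1% formaldehyde, ligated by proximity, amplified by PCR and sequenced. Dividing each hexamer's read frequency for a factor by its frequency for the tag-only sample gives the binding signal.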
# ERF = target: T1, ERF (Homo sapiens, UniProt P50548 1-548)
# T1 sequence: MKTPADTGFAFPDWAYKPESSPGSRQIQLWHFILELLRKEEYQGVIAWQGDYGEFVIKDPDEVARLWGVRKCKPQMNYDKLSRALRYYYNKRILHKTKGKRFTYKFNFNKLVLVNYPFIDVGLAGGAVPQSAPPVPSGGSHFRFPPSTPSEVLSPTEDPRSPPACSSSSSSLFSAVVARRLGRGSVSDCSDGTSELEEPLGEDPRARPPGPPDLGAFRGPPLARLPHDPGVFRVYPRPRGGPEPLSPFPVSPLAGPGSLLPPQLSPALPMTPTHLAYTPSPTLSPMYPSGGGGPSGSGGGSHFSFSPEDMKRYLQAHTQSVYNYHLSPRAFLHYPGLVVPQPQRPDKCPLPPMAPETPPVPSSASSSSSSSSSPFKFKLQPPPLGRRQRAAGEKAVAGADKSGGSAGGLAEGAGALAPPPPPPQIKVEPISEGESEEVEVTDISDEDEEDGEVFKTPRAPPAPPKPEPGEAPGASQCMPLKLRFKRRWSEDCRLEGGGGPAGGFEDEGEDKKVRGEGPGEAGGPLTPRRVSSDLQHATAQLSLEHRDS
# In short: as §1
# ETV3L = target: T2, ETV3L (Homo sapiens, UniProt Q6ZN32 1-361)
# T2 sequence: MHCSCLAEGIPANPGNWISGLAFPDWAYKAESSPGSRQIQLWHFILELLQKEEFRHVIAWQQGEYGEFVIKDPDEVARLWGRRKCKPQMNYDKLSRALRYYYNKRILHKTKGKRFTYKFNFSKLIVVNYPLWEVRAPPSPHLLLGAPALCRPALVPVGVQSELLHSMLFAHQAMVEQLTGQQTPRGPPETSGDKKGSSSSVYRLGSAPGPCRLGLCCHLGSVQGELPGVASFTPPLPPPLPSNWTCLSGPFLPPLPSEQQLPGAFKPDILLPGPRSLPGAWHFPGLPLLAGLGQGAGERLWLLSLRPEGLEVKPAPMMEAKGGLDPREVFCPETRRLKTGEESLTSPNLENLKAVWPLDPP
# In short: as §1
# ETS2 = target: T3, ETS2 (Homo sapiens, UniProt P15036 1-469)
# T3 sequence: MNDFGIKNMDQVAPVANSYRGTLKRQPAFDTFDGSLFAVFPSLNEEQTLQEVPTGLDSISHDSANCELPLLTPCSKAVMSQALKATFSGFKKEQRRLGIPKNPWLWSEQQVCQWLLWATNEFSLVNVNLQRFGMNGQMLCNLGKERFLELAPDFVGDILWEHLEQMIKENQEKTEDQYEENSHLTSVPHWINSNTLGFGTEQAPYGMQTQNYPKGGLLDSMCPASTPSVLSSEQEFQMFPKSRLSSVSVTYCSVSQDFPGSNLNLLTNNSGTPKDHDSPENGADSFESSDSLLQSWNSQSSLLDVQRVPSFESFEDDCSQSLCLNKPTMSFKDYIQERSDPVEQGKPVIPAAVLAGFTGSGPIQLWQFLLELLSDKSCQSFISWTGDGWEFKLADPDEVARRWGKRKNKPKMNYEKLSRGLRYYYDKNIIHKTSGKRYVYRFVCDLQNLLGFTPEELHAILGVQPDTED
# In short: as §1
# SPDEF = target: T4, SPDEF (Homo sapiens, UniProt O95238 1-335)
# T4 sequence: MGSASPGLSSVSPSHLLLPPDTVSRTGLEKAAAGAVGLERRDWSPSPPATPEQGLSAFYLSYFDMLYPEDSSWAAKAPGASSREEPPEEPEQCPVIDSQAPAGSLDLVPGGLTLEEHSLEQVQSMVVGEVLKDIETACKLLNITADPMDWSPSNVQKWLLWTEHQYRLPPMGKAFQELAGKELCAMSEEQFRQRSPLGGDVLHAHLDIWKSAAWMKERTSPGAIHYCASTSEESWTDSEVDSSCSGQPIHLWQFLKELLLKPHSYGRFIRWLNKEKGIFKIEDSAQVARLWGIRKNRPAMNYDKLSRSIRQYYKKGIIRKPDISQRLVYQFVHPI
# In short: as §1
# ETV7 = target: T5, ETV7 (Homo sapiens, UniProt Q9Y603 1-341)
# T5 sequence: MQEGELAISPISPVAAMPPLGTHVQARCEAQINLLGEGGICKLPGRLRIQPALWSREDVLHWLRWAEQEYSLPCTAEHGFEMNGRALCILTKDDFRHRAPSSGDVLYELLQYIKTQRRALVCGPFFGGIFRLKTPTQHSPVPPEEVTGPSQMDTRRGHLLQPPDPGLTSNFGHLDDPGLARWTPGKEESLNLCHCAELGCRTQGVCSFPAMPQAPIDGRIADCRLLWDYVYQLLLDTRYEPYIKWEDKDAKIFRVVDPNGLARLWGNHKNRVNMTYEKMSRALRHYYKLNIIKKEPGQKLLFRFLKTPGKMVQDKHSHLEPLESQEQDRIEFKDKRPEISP
# In short: as §1
# ELF5 = target: T6, ELF5 (Homo sapiens, UniProt Q9UKW6-2 1-255)
# T6 sequence: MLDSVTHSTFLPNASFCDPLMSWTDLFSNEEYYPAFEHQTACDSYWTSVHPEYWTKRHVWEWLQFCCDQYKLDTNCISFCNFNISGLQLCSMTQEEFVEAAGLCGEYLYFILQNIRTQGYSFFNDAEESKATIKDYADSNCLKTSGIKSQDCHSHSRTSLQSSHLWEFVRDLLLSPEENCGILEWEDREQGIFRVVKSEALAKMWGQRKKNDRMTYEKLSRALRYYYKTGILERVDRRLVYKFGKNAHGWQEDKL
# In short: as §1
# ETV3 = target: T7, ETV3 (Homo sapiens, UniProt P41162-2 1-143)
# T7 sequence: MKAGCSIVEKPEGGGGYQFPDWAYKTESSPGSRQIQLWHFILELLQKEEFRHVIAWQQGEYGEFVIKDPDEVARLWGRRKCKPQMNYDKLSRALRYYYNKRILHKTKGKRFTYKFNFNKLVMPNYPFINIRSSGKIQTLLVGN
# In short: as §1
# ETV6 = ETV6 (Homo sapiens, UniProt P41212 1-452)
# Sequence of ETV6 (P41212 whole entry): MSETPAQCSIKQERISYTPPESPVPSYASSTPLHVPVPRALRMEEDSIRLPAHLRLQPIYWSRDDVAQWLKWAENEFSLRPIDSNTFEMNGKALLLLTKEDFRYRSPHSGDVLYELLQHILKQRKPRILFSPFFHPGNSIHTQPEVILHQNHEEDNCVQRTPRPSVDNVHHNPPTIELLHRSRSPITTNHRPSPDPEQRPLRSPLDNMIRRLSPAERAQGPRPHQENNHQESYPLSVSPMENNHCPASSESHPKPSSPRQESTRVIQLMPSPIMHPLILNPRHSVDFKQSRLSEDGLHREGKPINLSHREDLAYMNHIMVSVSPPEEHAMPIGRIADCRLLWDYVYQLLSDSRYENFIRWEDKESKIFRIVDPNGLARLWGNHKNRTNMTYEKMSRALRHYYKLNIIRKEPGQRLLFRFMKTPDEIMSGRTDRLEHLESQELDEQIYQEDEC
# In short: as §1
sequence,measurement,setting,value
CTGTCT,binding signal,ETV1,"1.4 fold enrichment (6-mer frequency, TF over GST control)"
same,binding signal,ERF,"1.37 fold enrichment (6-mer frequency, TF over GST control)"
same,binding signal,ETV3L,"1.37 fold enrichment (6-mer frequency, TF over GST control)"
same,binding signal,ETS2,"1.4 fold enrichment (6-mer frequency, TF over GST control)"
same,binding signal,SPDEF,"1.44 fold enrichment (6-mer frequency, TF over GST control)"
same,binding signal,ETV7,"1.53 fold enrichment (6-mer frequency, TF over GST control)"
same,binding signal,ELF5,"1.28 fold enrichment (6-mer frequency, TF over GST control)"
same,binding signal,ETV3,"1.45 fold enrichment (6-mer frequency, TF over GST control)"
same,binding signal,ETV6,"1.32 fold enrichment (6-mer frequency, TF over GST control)"
